Here are results for eight molecules from PubChem BioAssay.

The structures appear in SMILES notation. Activity calls are given as the source filed them.

A short description of assay [1]: optical density shifts of acrAB sulA E. coli – strain DRC41, OD650, 48 h, E. coli filamentation inducer project, primary screen (AID 1152).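 Note: E. coli MC1000 strain DRC41 lacking acrAB efflux pump and sulA.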 Conditions: higher = more signal, called active from +8 up or from −8 down.
The nature of assay [2]: probe aLefty1 binding on compound microarray – biochemical, small-molecule microarray, 635/667 nm fluorescence, primary screen (AID 1153).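 Note: score merges spot fluorescence with signal-to-noise ratio from the scanned slide images.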 The conditions noted are these: higher = more signal.
Assay [3] is described as follows: plasmodial surface anion channel blockers, osmotic lysis – cell-based, P. falciparum Indochina, OD700, 1 h, primary screen (AID 1154). Conditions: P. falciparum Indochina infected RBC osmotic lysis, higher = more signal, called active from +8 up or from −8 down.
A short description of assay [4]: plasmodial surface anion channel blockers, osmotic lysis – cell-based, P. falciparum Indochina, OD700, 2 h, primary screen (AID 1155).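 Note: lysis reports solute entry through the parasite surface anion channel PSAC.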 Conditions: P. falciparum Indochina infected erythrocytes, higher = more signal, called active from +8 up or from −8 down.
Assay [5] in a line: changes in parasitized red cell lysis, either direction – P. falciparum Indochina, OD700, 3 h, PSAC antagonist project, primary screen (AID 1156). Conditions: P. falciparum-infected erythrocytes, osmotic lysis, higher = more signal, called active from +8 up or from −8 down.
A short description of assay [6]: plasmodial surface anion channel blockers, osmotic lysis – cell-based, P. falciparum Indochina, OD700, 18 h, primary screen (AID 1157). The conditions noted are these: P. falciparum Indochina infected erythrocytes, osmotic lysis OD700, 18 h; higher = more signal, called active from +8 up or from −8 down.
Assay [7] can be described thus: S6 kinase pathway phospho-S6 level changes – cell-based, A549, cytoblot, luminescence, serum-stimulated, primary screen (AID 1158).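 Note: serum-stimulated A549 lung adenocarcinoma cells; signal is phosphorylated S6 detected by cytoblot immunostaining with HRP secondary.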 The conditions noted are these: 5 h, higher = more signal.
Assay [8] deals with NADPH oxidase 2 (Homo sapiens) (UniProt P04839). As to the kind of experiment: compounds shifting NOX2 Amplex Red fluorescence – cell-based, HEK293-NOX2, PMA-stimulated, NOX inhibitor project, primary screen (AID 1159). Note: test concentration not given here. Conditions: 45 min, higher = more signal, called active from +8 up or from −8 down.
NADPH oxidase 2 (Homo sapiens), sequence (P04839 whole entry, looked up): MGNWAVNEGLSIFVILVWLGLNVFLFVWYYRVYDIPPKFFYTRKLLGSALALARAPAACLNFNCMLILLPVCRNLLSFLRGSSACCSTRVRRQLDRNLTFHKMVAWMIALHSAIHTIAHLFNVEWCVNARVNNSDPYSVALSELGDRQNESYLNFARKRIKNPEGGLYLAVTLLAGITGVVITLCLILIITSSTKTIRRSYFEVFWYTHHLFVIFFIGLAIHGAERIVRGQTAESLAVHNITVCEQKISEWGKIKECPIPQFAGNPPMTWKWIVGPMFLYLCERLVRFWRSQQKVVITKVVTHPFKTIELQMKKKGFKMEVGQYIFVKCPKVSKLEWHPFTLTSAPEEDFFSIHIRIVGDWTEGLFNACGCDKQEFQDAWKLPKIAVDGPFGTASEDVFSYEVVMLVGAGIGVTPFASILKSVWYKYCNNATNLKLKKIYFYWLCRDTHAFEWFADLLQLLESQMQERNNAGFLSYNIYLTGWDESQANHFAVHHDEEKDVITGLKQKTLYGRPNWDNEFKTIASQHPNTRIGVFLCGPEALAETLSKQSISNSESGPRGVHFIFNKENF
Assay [9] deals with NADPH oxidase 4 (Homo sapiens) (UniProt Q9NPH5). Briefly: compounds shifting NOX4 Amplex Red fluorescence – cell-based, HEK293-NOX4, tetracycline-induced, NOX inhibitor project, primary screen (AID 1160). Conditions: HEK293-NOX4, Amplex Red H2O2 fluorescence, 45 min; higher = more signal, called active from +8 up or from −8 down.
NADPH oxidase 4 (Homo sapiens), sequence (Q9NPH5 whole entry, looked up): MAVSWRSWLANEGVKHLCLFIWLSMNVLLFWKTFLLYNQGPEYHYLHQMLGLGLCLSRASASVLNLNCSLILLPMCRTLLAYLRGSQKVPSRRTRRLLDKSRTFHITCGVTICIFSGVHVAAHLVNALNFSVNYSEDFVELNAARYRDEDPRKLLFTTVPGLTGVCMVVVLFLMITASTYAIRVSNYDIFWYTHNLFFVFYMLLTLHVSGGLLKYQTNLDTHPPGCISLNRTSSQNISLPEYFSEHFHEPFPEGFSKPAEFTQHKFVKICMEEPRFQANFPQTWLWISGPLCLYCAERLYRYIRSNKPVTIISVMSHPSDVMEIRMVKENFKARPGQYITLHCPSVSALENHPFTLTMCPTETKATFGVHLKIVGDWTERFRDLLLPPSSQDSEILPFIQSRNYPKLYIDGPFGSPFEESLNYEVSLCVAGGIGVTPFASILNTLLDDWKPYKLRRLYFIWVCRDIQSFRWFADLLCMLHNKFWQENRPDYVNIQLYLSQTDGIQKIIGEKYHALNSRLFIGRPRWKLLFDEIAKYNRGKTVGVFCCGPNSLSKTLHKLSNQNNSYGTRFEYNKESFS
Assay [10] has as its target NADPH oxidase 5 (Homo sapiens) (UniProt Q96PH1). As to the kind of experiment: compounds shifting NOX5 Amplex Red fluorescence – cell-based, HEK293-NOX5, NOX inhibitor project, primary screen (AID 1161). The conditions noted are these: HEK293-NOX5, ionomycin, 45 min, higher = more signal.
Assay [11] in a line: compound effects on lung adenocarcinoma cell viability – A549, calcein-AM fluorescence, 48 h, basal, profiling panel (AID 1162). Note: test concentration not given here. Conditions: higher = more signal.
Assay [12] in a line: compound effects on differentiated 3T3-L1 adipocyte viability – cell-based, 3T3-L1 adipocytes, calcein-AM fluorescence, 48 h, basal, profiling panel (AID 1163). Note: test concentration not given here. Conditions: 3T3-L1 adipocytes viability, higher = more signal.
Assay [13] is described as follows: compound effects on hepatocellular carcinoma cell viability – HepG2, calcein-AM fluorescence, 48 h, basal, profiling panel (AID 1164). Note: test concentration not given here. The conditions noted are these: higher = more signal.
A short description of assay [14]: compound effects on multiple myeloma cell viability – MM1S, calcein-AM fluorescence, 48 h, basal, profiling panel (AID 1165). Note: test concentration not given here. The conditions noted are these: higher = more signal.
Assay [15] can be described thus: calcein-AM signal in unstimulated myeloma cells – cell-based, calcein-AM fluorescence, 48 h, PK04 Diversity Set, profiling panel (AID 1166).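 Note: cells grown under basal conditions without added stimulus; test concentration not given here.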 Conditions: RPMI8226 myeloma viability, higher = more signal.
Assay [16] is described as follows: JC-1 mitochondrial signal, unstimulated HepG2 cells – cell-based, JC-1 fluorescence, 24 h, 100 nL compound, profiling panel (AID 1167). Note: test concentration not given here. Conditions: HepG2 mitochondrial potential, higher = more signal.
Assay [17] is described as follows: JC-1 mitochondrial signal, unstimulated adipocytes – cell-based, JC-1 fluorescence, 3T3-L1 adipocytes, 24 h, 100 nL compound, profiling panel (AID 1168). Note: test concentration not given here. The conditions noted are these: JC-1 mitochondrial fluorescence, higher = more signal, called active from +8 up or from −8 down.
The nature of assay [18]: JC-1 mitochondrial signal, unstimulated myeloma cells – cell-based, JC-1 fluorescence, RPMI8226, 24 h, 100 nL compound, profiling panel (AID 1169). Note: test concentration not given here. The conditions noted are these: JC-1 mitochondrial potential fluorescence, higher = more signal.
Assay [19] is described as follows: JC-1 mitochondrial signal, unstimulated MM1S myeloma – cell-based, JC-1 fluorescence, 24 h, 100 nL compound, profiling panel (AID 1170). Note: test concentration not given here. The conditions noted are these: MM1S mitochondrial potential, higher = more signal.
Assay [20] in a line: resazurin metabolic signal in A549 cells – cell-based, resazurin fluorescence, 24 h, PK04 Diversity Set, profiling panel (AID 1171). Note: test concentration not given here. The conditions noted are these: A549 viability, higher = more signal, called active from +8 up or from −8 down. (Resazurin is reduced to fluorescent resorufin, in cell work by metabolically active cells.)

NADPH oxidase 5 (Homo sapiens), sequence (Q96PH1 whole entry, looked up): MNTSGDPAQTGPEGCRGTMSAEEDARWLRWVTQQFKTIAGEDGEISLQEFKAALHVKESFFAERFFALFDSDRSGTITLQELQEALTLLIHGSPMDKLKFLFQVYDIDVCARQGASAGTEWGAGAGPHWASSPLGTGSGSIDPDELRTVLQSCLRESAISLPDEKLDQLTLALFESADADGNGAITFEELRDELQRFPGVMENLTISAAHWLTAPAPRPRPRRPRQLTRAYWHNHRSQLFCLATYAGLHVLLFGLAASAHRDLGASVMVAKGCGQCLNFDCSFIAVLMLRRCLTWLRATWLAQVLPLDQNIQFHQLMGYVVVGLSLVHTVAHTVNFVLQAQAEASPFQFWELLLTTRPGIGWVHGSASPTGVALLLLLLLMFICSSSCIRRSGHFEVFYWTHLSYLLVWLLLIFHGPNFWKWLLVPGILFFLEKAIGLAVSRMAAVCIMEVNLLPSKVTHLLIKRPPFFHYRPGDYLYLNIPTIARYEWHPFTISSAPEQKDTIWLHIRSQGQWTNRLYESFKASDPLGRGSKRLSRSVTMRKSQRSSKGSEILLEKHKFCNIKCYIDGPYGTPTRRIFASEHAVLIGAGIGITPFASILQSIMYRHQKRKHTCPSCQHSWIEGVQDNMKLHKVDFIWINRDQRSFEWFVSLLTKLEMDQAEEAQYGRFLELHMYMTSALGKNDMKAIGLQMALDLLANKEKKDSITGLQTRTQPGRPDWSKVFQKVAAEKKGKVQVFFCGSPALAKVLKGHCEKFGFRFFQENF

On to `O=C1O[C@@H](c2ccccc2)[C@@H](c2ccccc2)N2[C@@H](c3ccc(OCCO)cc3)[C@]3(C(=O)Nc4ccc(C#CCCO)cc43)[C@@H](C(=O)O)[C@H]12`, for which the z-score in [1] is 0.624 (inactive); in [3] it was 1.93 (inactive); in assay [4], -0.0017 (inactive); in assay [5] it was 0.88 (inactive); in [6], -0.097 (inactive); in assay [7] it was -0.197. Further, the z-score in assay [8] is 2.08 (inactive); in assay [9], 0.716 (inactive); in [10], 1.1; in assay [11], 1.35; in [12], -0.997; in assay [13], 0.831. Moreover, the z-score in assay [14] is 0.942; in assay [15] it was 0.926; in [16], -0.498; in assay [17] it was -0.382 (inactive); in assay [18], 0.284; in assay [19], -0.811. Further, the z-score in assay [20] was -0.384 (inactive). This molecule also had a composite z-score in assay [2] of 1.31.

Turning to `CC1CC/C=C\[C@H]2OC34C=CCN(C(C)(C)C)C(=O)[C@H]3N(CCCO)C(=O)[C@@H]4C2C(=O)O1` (stereo not given in full), the z-score in assay [1] is 0.0581 (inactive); in [3] it was -0.022 (inactive); in assay [4] it was 0.571 (inactive); in assay [5] it was -0.857 (inactive); in assay [6], 0.235 (inactive); in assay [7], 0.337. The z-score in assay [8] is 0.78 (inactive); in assay [9], -2.14 (inactive); in [10] it was 1.25; in [11], -0.459; in [12], 0.0593; in [13], -0.869. For the same molecule, the z-score in assay [14] was 1.15; in assay [15] it was -0.339; in assay [16], -0.749; in [17] it was -0.274 (inactive); in assay [18] it was -0.0634; in assay [19], 0.522. Besides, the z-score in assay [20] was -0.0125 (inactive). For the same molecule, in assay [2], the composite z-score is -0.0954.

Regarding `O=C(NCCN1CCOCC1)[C@@H]1c2ccccc2C(=O)N(Cc2ccc(OC(F)(F)F)cc2)[C@H]1c1ccc(CO)cc1`, the z-score in assay [1] was -0.288 (inactive); in assay [3], 1.09 (inactive); in [4], 0.655 (inactive); in [5] it was 1.74 (inactive); in [6], -0.161 (inactive); in [7], -0.219. Moreover, the z-score in assay [8] is 0.134 (inactive); in [9], 0.891 (inactive); in assay [10], 2.07; in assay [11], 3.01; in assay [12], 1.04; in [13] it was 0.113. The z-score in [14] was 0.0559; in assay [15] it was -0.231; in [16] it was 2.31; in assay [17] it was 0.229 (inactive); in [18], 1.04; in assay [19], 0.745. Also, the z-score in assay [20] was 0.614 (inactive). This molecule returned a composite z-score in assay [2] of -0.222.

Regarding `C=CCC(OC(C)=O)[C@@H]1[C@@H](N(Cc2cccc3ccccc23)C(=O)Cc2ccc(OC)cc2)c2cc(OCCCO)ccc2N1C(=O)c1ccc2ccccc2c1` (stereo not given in full), the z-score is 0.808 (inactive) in assay [1]; 0.79 (inactive) in assay [3]; -0.443 (inactive) in [4]; -0.214 (inactive) in [5]; -0.691 (inactive) in assay [6]; 1.2 in [7]. Further, the z-score in assay [8] was -2.11 (inactive); in assay [9], -1.24 (inactive); in assay [10], -0.827; in [11], 1.19; in [12], 2.02; in assay [13], 0.692. The z-score is 0.357 in assay [14]; 1.19 in [15]; 2.55 in assay [16]; 0.443 (inactive) in assay [17]; 0.066 in assay [18]; 0.433 in [19]. Further, in assay [20], the z-score was 0.445 (inactive). This molecule also returned a composite z-score in assay [2] of 0.147.

With `O=C1O[C@H](c2ccccc2)[C@H](c2ccccc2)N2[C@H]1[C@@H](C(=O)O)[C@]1(C(=O)Nc3ccc(C#CCCO)cc31)[C@H]2c1ccc(OCCO)cc1`, the z-score is 0.761 (inactive) in assay [1]; 4.88 (inactive) in [3]; 0.927 (inactive) in assay [4]; 0.232 (inactive) in assay [5]; 0.138 (inactive) in [6]; 0.112 in assay [7]. Also, the z-score is 1.43 (inactive) in assay [8]; 1.21 (inactive) in [9]; 0.51 in assay [10]; 0.616 in assay [11]; 1 in [12]; 0.461 in assay [13]. Besides, the z-score in assay [14] was -0.963; in [15], 0.926; in assay [16], -0.76; in assay [17], -0.138 (inactive); in assay [18], 0.489; in assay [19], 0.492. Further, the z-score in assay [20] is 0.367 (inactive). In assay [2], this molecule had a composite z-score of 0.154.

Regarding `O=C1C2C=CC(C(O)c3c(F)cccc3Cl)N(Nc3ccc([N+](=O)[O-])cc3)C2C(=O)N1c1ccccc1` (stereo not given), the z-score in assay [1] is -0.262 (inactive); in assay [3] it was 30 (active); in [4] it was 21 (active); in assay [5] it was 2.34 (inactive); in [6], 1.76 (inactive); in assay [7], -0.24. The z-score in assay [8] was -1.5 (inactive); in [9], -2.29 (inactive); in [10], -1.9; in assay [11], -1; in assay [12] it was -0.0012; in assay [13], -0.645. Further, the z-score was 0.19 in assay [14]; -1.09 in assay [15]; -1.14 in [16]; -1.26 (inactive) in [17]; -0.209 in [18]; -0.542 in [19]. Also, the z-score in [20] was 0.372 (inactive). Besides, the composite z-score in assay [2] came to 0.218.

Take `[N-]=[N+]=Nc1ccccc1C[C@@]1(C(=O)NCC(O)CO)N=C(c2ccc(OCCCO)cc2)O[C@@H]1c1ccccc1` (stereo not given in full): the z-score in assay [1] was 0.445 (inactive); in assay [3], 26.6 (active); in assay [4] it was 14.1 (active); in assay [5] it was 2.05 (inactive); in assay [6], 1.87 (inactive); in assay [7], 0.122. The z-score in assay [8] was 2.51 (inactive); in assay [9], 0.662 (inactive); in assay [10], -0.946; in [11] it was 0.378; in [12], -0.326; in assay [13], 0.75. Also, the z-score in [14] was -0.39; in [15], -0.342; in assay [16], 0.582; in assay [17], -0.186 (inactive); in assay [18] it was -1.2; in assay [19], -0.145. In addition, the z-score in assay [20] is -0.235 (inactive). For the same molecule, the composite z-score in assay [2] is 0.102.

For the molecule `CN(C)CCCC[C@@H]1NC(=O)[C@H]2C[C@@H](C(=O)O)[C@@H](c3ccc(O)cc3)N2C1=O`, the z-score in assay [1] was 2.2 (inactive); in [3], 3.21 (inactive); in assay [4] it was 0.73 (inactive); in [5], -2.43 (inactive); in assay [6], -0.849 (inactive); in assay [7], 0.651. Further, the z-score is 0.485 (inactive) in assay [8]; -1.06 (inactive) in [9]; 1.4 in assay [10]; 0.151 in assay [11]; 1.73 in assay [12]; 0.326 in assay [13]. The z-score in assay [14] is -1.24; in assay [15], -0.817; in [16], -0.0533; in assay [17], 0.419 (inactive); in assay [18], -0.693; in assay [19], 0.38. For the same molecule, the z-score in assay [20] was -0.569 (inactive). In addition, the composite z-score in [2] was 2.57.
